From the supplement of paper PMC3414501
Counter-ions that a name gives are not always drawn.

Experiments:
[1] = system: S. cerevisiae SK1 pCDA2-eGFP (USY613), sporulating; assay: CDA2-GFP sporulation assay sensitivity score (z-score vs DMSO controls); higher = stronger inhibition of sporulation, active = hit call of the paper;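 note: active if sensitivity score above 5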
[2] = system: S. cerevisiae NKY1551 his4x/his4B, sporulating; assay: HIS4 meiotic recombination assay sensitivity score (z-score vs DMSO controls); higher = stronger inhibition of sporulation/recombination, active = hit call of the paper;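 note: active if sensitivity score above 5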
[3] = system: S. cerevisiae AD1-9 (efflux-pump deficient), vegetative growth in YPD; assay: growth sensitivity score (doubling time z-score vs DMSO controls); higher = slower growth, strongly negative scores also mark growth inhibition (complete suppression), active = hit call of the paper
Procedure, shortened: (§1)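 Saccharomyces cerevisiae strains BY4741 and AD1-9 were seeded in rich medium in microtiter plates at an OD600 of 0.065. Compounds were added at a 1:100 dilution of DMSO stock. Optical density was read every 15 min for 24 hours on a Tecan GENios reader. Average doubling time was the time taken to reach a set generation point divided by generation number, and the growth sensitivity score was (compound mean − DMSO-control mean)/DMSO-control SD, using eight DMSO controls per experiment.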

[4] = system: S. cerevisiae BY4741 (wild-type), vegetative growth in YPD; assay: as above
Procedure, shortened: as §1

| SMILES | CDA2-GFP sporulation assay sensitivity score [1] | HIS4 meiotic recombination assay sensitivity score [2] | growth sensitivity score [3] | growth sensitivity score [4] |
| --- | --- | --- | --- | --- |
| Nc1ccc(O)c(C(=O)O)c1 [Mesalamine] (stock concentration (mM, diluted 1:100): 10) | -1.48 (inactive) | -2.13 (inactive) | -2.51 | -0.33 (inactive) |
| Cc1nc2ccccn2c(=O)c1CCN1CCC(C(=O)c2ccc(F)cc2)CC1 [Pirenperone] (stock concentration (mM, diluted 1:100): 10) | 13.6 (active) | 2.21 (inactive) | -0.84 (inactive) | -0.59 (inactive) |
| Nc1[nH]c(=O)ncc1F [5-Fluorocytosine] (stock concentration (mM, diluted 1:100): 10.5) | 0.12 (inactive) | -1.29 (inactive) | 36.6 (active) | 54.5 (active) |
| CCC(C)n1ncn(-c2ccc(N3CCN(c4ccc(OCC5COC(Cn6cncn6)(c6ccc(Cl)cc6Cl)O5)cc4)CC3)cc2)c1=O (centres undefined) [Itraconazole] (stock concentration (mM, diluted 1:100): 10.1) | 0.16 (inactive) | -1.94 (inactive) | 21.4 (active) | 10.9 (active) |
| OC[C@H]1O[C@@H](n2cnc3c(N[C@H]4CCC[C@@H]4O)ncnc32)[C@@H](O)C1O (some centres undefined) (stock concentration (mM, diluted 1:100): 10) | 2.98 (inactive) | 1.26 (inactive) | -0.69 (inactive) | -0.79 (inactive) |
| Cc1onc(-c2ccccc2)c1-c1ccc(S(N)(=O)=O)cc1 [Valdecoxib] (stock concentration (mM, diluted 1:100): 10) | -1.13 (inactive) | -1.51 (inactive) | 11 (active) | 0.72 (inactive) |
| CC1(C)S[C@@H]2[C@H](/N=C/N3CCCCCC3)C(=O)N2[C@H]1C(=O)O [Mecillinam] (stock concentration (mM, diluted 1:100): 10) | 0.59 (inactive) | -0.86 (inactive) | -0.02 (inactive) | 1.05 (inactive) |
| O=C(O[C@@H]1Cc2c(O)cc(O)cc2O[C@@H]1c1cc(O)c(O)c(O)c1)c1cc(O)c(O)c(O)c1 [Epigallocatechin gallate] (stock concentration (mM, diluted 1:100): 10) | -1.44 (inactive) | 0.29 (inactive) | -3.35 | 0.97 (inactive) |
| O=C1c2cccc3c2[C@H](CCC3)CN1[C@@H]1CN2CCC1CC2 [Palonosetron hydrochloride] (stock concentration (mM, diluted 1:100): 10) | 8.71 (inactive) | 5.73 (active) | 2.17 (active) | -1.82 (inactive) |
| CCN1CCCC1CNC(=O)c1cc(S(=O)(=O)CC)c(N)cc1OC (centres undefined) [Amisulpride] (stock concentration (mM, diluted 1:100): 10) | -0.38 (inactive) | -0.66 (inactive) | -0.73 (inactive) | -0.22 (inactive) |
| CC1CNc2c(cccc2S(=O)(=O)N[C@@H](CCCNC(=N)N)C(=O)N2CC[C@@H](C)C[C@@H]2C(=O)O)C1 (some centres undefined) [Argatroban] (stock concentration (mM, diluted 1:100): 10.1) | -1.04 (inactive) | 0.32 (inactive) | -2.07 | -0.6 (inactive) |
| O=c1c(O[C@@H]2O[C@H](CO)[C@@H](O)[C@H](O)[C@H]2O)c(-c2ccc(O)c(O)c2)oc2cc(O)cc(O)c12 [Isoquercetrin] (stock concentration (mM, diluted 1:100): 10) | -1.49 (inactive) | -0.48 (inactive) | -0.6 (inactive) | 0.03 (inactive) |
| Cc1cccc(C)c1NC(=O)C1CCCCN1C (centres undefined) [Mepivacaine hydrochloride] (stock concentration (mM, diluted 1:100): 10) | 1.82 (inactive) | 0.1 (inactive) | -3.28 | -0.29 (inactive) |
| C=CC1=C(C(=O)O)N2C(=O)[C@@H](NC(=O)/C(=N\O)c3csc(N)n3)[C@H]2SC1 [Cefdinir] (stock concentration (mM, diluted 1:100): 10) | 3.95 (inactive) | 0 (inactive) | -1.07 (inactive) | -0.67 (inactive) |
| CN1C2CCCC1CC(NC(=O)c1nn(C)c3ccccc13)C2 (centres undefined) [Granisetron hydrochloride] (stock concentration (mM, diluted 1:100): 9) | 2.25 (inactive) | 0.28 (inactive) | -1.22 (inactive) | -0.57 (inactive) |
| CN1[C@@H](CC(=O)c2ccccc2)CCC[C@H]1C[C@H](O)c1ccccc1 [Lobeline hydrochloride] (stock concentration (mM, diluted 1:100): 10) | 2.99 (inactive) | 0.57 (inactive) | -1.96 (inactive) | 0.72 (inactive) |

| SMILES | CDA2-GFP sporulation assay sensitivity score [1] | HIS4 meiotic recombination assay sensitivity score [2] | growth sensitivity score [3] | growth sensitivity score [4] |
| --- | --- | --- | --- | --- |
| CN1CCCC(n2nc(Cc3ccc(Cl)cc3)c3ccccc3c2=O)CC1 (centres undefined) [Azelastine hydrochloride] (stock concentration (mM, diluted 1:100): 9.1) | 0.63 (inactive) | 10.7 (active) | 11 (active) | 0.19 (inactive) |
| COc1ccc(CC(C)NCC(O)c2ccc(O)c(NC=O)c2)cc1 (centres undefined) [Formoterol fumarate dihydrate] (stock concentration (mM, diluted 1:100): 7) | 0.41 (inactive) | -1.68 (inactive) | -0.7 (inactive) | -0.1 (inactive) |
| C[C@]12CCC(=O)C=C1CC[C@@H]1[C@@H]2CC[C@@]2(C)[C@H]1CC[C@]2(O)C(=O)CO [Cortodoxone] (stock concentration (mM, diluted 1:100): 10) | 5 (inactive) | 0.86 (inactive) | 6.84 (active) | -0.69 (inactive) |
| NC(N)=Nc1nc(CSCC/C(N)=N/S(N)(=O)=O)cs1 [Famotidine] (stock concentration (mM, diluted 1:100): 10) | 0.3 (inactive) | -0.42 (inactive) | -2.06 | -0.98 (inactive) |
| CO[C@H]1/C=C/O[C@@]2(C)Oc3c(C)c(O)c4c(c3C2=O)C2=NC3(CCN(CC(C)C)CC3)NC2=C(NC(=O)/C(C)=C\C=C\[C@H](C)[C@H](O)[C@@H](C)[C@@H](O)[C@@H](C)[C@H](OC(C)=O)[C@@H]1C)C4=O [Rifabutin] (stock concentration (mM, diluted 1:100): 10) | 6 (inactive) | -1.4 (inactive) | 1.43 (inactive) | 0.72 (inactive) |
| CC(Cc1ccccc1)(NC(=O)CN)c1ccccc1 (centres undefined) [Remacemide] (stock concentration (mM, diluted 1:100): 10) | 2.76 (inactive) | -1.04 (inactive) | 4.61 (active) | -0.78 (inactive) |
| CC(=O)O[C@@]12CO[C@@H]1C[C@H](O)[C@@]1(C)C(=O)[C@H](O)C3=C(C)[C@@H](OC(=O)[C@H](O)[C@@H](NC(=O)OC(C)(C)C)c4ccccc4)C[C@@](O)([C@@H](OC(=O)c4ccccc4)[C@H]21)C3(C)C [Docetaxel] (stock concentration (mM, diluted 1:100): 10) | -0.23 (inactive) | -1.69 (inactive) | -0.53 (inactive) | 1.16 (inactive) |
| C[C@]12C=CC(=O)C=C1CC[C@@H]1[C@@H]2[C@@H](O)C[C@@]2(C)[C@H]1CC[C@]2(O)C(=O)COC(=O)CCC(=O)O (stock concentration (mM, diluted 1:100): 10) | -0.32 (inactive) | -0.86 (inactive) | -0.63 (inactive) | -0.61 (inactive) |
| CO[C@H]1O[C@@H]2O[C@@]3(C)CC[C@H]4[C@H](C)CC[C@@H]([C@H]1C)[C@@]24OO3 [Artemether] (stock concentration (mM, diluted 1:100): 10) | 7.92 (inactive) | -0.64 (inactive) | 9.66 (active) | 17.6 (active) |
| CN1[C@@H]2CC[C@H]1C[C@@H](OC(=O)c1c[nH]c3ccccc13)C2 [Tropisetron hydrochloride] (stock concentration (mM, diluted 1:100): 7.7) | 1.1 (inactive) | 0.82 (inactive) | -2.07 | -0.89 (inactive) |
| C[C@]12CC[C@@H]3c4ccc(O)cc4CC[C@H]3[C@@H]1CC[C@@H]2O [Beta-Estradiol] (stock concentration (mM, diluted 1:100): 10) | 0.49 (inactive) | -2.13 (inactive) | 10.3 (active) | 3.35 (active) |
| CCCCC(=O)N(Cc1ccc(-c2ccccc2-c2nnn[nH]2)cc1)[C@H](C(=O)O)C(C)C [Valsartan] (stock concentration (mM, diluted 1:100): 10) | 0.42 (inactive) | -0.5 (inactive) | -1.81 (inactive) | -1.05 (inactive) |
| CC(=O)[C@@]1(O)CC[C@H]2[C@@H]3C[C@H](C)C4=CC(=O)CC[C@]4(C)[C@H]3CC[C@@]21C [Medroxyprogesterone] (stock concentration (mM, diluted 1:100): 10) | -0.44 (inactive) | 0.24 (inactive) | 4.15 (active) | -0.01 (inactive) |
| Cc1ccc(O)c([C@H](CCN(C(C)C)C(C)C)c2ccccc2)c1 [Tolterodine tartrate] (stock concentration (mM, diluted 1:100): 6.9) | 1.84 (inactive) | 4.21 (inactive) | 2.36 (active) | 0.36 (inactive) |
| O=C1[C@H]2CCCC[C@H]2C(=O)N1CCCCN1CCN(c2nsc3ccccc23)CC1 [Perospirone hydrochloride] (stock concentration (mM, diluted 1:100): 9.4) | 2.69 (inactive) | -2.62 (inactive) | 2.19 (active) | 3.13 (active) |
